According to PubChem BioAssay (EPA / NIEHS):
Activity calls are given as the source filed them. How the source made its calls: active means hit-call score of the fitted dose curve at least 0.9, where 1 is the maximum; inactive means score below 0.9.

How the values were obtained:
[1] = ATG_E_Box_CIS: Attagene CIS-FACTORIAL HepG2 Assay for human Enhancer Box (E-box) (AID 2282936); settings: HepG2 E-box cis-reporter transcription, actives raise or lower the signal
Outline: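 Measured 24 h post-dosing in HepG2 cells transfected with multiple cis-regulated reporter units, signal being reporter mRNA induction detected by fluorescent RT-PCR with capillary electrophoresis; gain or loss fitted against DMSO.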

[2] = ATG_M_61_CIS: Attagene CIS-FACTORIAL HepG2 Assay for M61 Transcription Factor (Internal Marker) (AID 2282937); settings: HepG2 Attagene CIS-FACTORIAL M61 internal marker reporter; actives raise or lower the signal
Outline: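 Background-control endpoint: HepG2 cells with cis-regulated reporter constructs, 24 h exposure, reporter mRNA detected via fluorescent primer extension and capillary electrophoresis; values from bidirectional fitting with DMSO baseline.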

[3] = ATG_EGR_CIS: Attagene CIS-FACTORIAL HepG2 Assay for human Early Growth Response 1 (EGR1) (AID 2282938); settings: HepG2 Attagene CIS-FACTORIAL EGR reporter mRNA; actives raise or lower the signal
Outline: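 Endpoint derived by bidirectional fitting versus DMSO vehicle. Method: cis-promoter reporter units transfected into HepG2, 24 h dosing, RNA isolation, RT-PCR with 6-FAM primer extension and HpaI digestion, then capillary electrophoresis fluorescence detection.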

[4] = ATG_M_19_CIS: Attagene CIS-FACTORIAL HepG2 Assay for M19 Transcription Factor (Internal Marker) (AID 2282939); settings: HepG2 Attagene CIS-FACTORIAL M19 internal marker reporter; actives raise or lower the signal
Outline: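 Following a 24 h exposure, RNA from transfected HepG2 cells was reverse-transcribed, PCR-amplified with reporter-specific primers, end-labelled with 6-FAM and HpaI-digested before capillary separation. Values represent gain or loss versus DMSO.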

[5] = ATG_ERE_CIS: Attagene CIS-FACTORIAL HepG2 Assay for Estrogen Response Element (ERE) (AID 2282940); settings: HepG2 ERE cis-reporter, Attagene RNA transcript; actives raise or lower the signal
Outline: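 HepG2, transient cis-reporter units, 24 h exposure. RNA isolated, oligo(dT) RT, reporter-specific PCR, FAM extension, HpaI cut, CE detection. Gain/loss-of-signal vs DMSO.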

[6] = ATG_Ets_CIS: Attagene CIS-FACTORIAL HepG2 Assay for human Erythroblast Transformation Specific (ETS) (AID 2282941); settings: HepG2 ETS cis-reporter transcription, actives raise or lower the signal
Outline: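 Bidirectional fit versus DMSO of reporter mRNA signal, detected by RT-PCR and capillary electrophoresis in HepG2 cells transiently transfected with cis-element reporters and dosed 24 h.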

[7] = molecular target: Hepatocyte nuclear factor 3-beta (Homo sapiens) (UniProt Q9Y261); assay: ATG_FoxA2_CIS: Attagene CIS-FACTORIAL HepG2 Assay for human Forkhead box A2 (FOXA2) (AID 2282942); settings: HepG2 cis-reporter transcription factor activity, 24 h; actives raise or lower the signal
Sequence of Hepatocyte nuclear factor 3-beta (Homo sapiens) (Q9Y261 whole entry, looked up): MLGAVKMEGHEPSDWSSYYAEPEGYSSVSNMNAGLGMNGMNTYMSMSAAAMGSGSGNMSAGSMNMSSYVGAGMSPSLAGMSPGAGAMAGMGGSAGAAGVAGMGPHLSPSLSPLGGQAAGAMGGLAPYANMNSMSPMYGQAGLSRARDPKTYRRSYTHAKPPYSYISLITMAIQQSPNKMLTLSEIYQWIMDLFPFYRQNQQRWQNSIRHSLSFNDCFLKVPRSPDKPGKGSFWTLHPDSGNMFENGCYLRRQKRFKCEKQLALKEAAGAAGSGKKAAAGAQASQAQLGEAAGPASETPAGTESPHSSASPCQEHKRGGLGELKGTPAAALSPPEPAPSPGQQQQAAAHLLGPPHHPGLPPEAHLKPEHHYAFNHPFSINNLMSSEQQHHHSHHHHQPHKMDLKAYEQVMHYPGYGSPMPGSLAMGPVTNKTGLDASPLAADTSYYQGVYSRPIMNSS
Outline: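 Measured: reporter mRNA induction or loss in HepG2 transiently carrying multiple cis-regulated reporter units, 24 h after dosing. Quantified by RT-PCR plus capillary electrophoresis, normalised to DMSO.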

[8] = ATG_FoxO_CIS: Attagene CIS-FACTORIAL HepG2 Assay for human Forkhead box O (FoxO) (AID 2282943); settings: HepG2 Attagene cis-reporter, FoxO element, mRNA; actives raise or lower the signal
Outline: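 Values reflect reporter mRNA induction or loss in HepG2 cells 24 h post-dosing, fitted bidirectionally with DMSO as negative control and baseline. Detection used RT-PCR and fluorescence capillary electrophoresis.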

[9] = ATG_GATA_CIS: Attagene CIS-FACTORIAL HepG2 Assay for human GATA Binding Protein (AID 2282944); settings: HepG2 GATA cis-element reporter, Attagene multiplex mRNA; actives raise or lower the signal
Outline: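 DMSO serves as negative control and baseline for bidirectional fitting of reporter mRNA changes. HepG2 cells bearing transiently transfected cis-promoter reporters were exposed 24 h; transcripts detected via RT-PCR and capillary electrophoresis.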

[10] = ATG_GLI_CIS: Attagene CIS-FACTORIAL HepG2 Assay for human Zinc Finger Protein GLI1 (AID 2282945); settings: HepG2, Attagene cis-factorial reporter mRNA, GLI element; actives raise or lower the signal
Outline: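 HepG2 cells transiently transfected with cis-promoter multiplexed reporter units report endogenous transcription factor activity. After 24 h chemical exposure, reporter mRNA was quantified by RT-PCR, 6-FAM labelling, HpaI digestion and capillary electrophoresis, with bidirectional fitting against DMSO.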

[11] = molecular target: Bile acid receptor (Homo sapiens) (UniProt Q96RI1); assay: ATG_IR1_CIS: Attagene CIS-FACTORIAL HepG2 Assay for human Nuclear Receptor Subfamily 1 Group H Member 4 (NR1H4), IR1 submotif (AID 2282946); settings: IR1 reporter transcription, actives raise or lower the signal
Sequence of Bile acid receptor (Homo sapiens) (Q96RI1 whole entry, looked up): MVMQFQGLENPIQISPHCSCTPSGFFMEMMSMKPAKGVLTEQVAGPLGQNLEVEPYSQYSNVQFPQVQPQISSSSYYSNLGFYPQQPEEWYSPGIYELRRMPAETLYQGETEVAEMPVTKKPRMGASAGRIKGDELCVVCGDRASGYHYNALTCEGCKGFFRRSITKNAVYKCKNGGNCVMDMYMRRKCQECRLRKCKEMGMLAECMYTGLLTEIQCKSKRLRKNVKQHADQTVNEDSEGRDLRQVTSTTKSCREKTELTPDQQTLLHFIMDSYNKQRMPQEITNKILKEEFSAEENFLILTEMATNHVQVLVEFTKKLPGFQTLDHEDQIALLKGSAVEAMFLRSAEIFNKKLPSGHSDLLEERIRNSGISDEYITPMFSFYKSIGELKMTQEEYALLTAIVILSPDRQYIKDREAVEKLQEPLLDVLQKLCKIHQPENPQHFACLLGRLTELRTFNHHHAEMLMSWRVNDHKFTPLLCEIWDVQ
Outline: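 Readout: reporter transcript levels by RT-PCR with fluorescent capillary electrophoresis, from HepG2 cells transiently transfected with multiplexed cis-regulated reporters and dosed 24 h. Gain- or loss-of-signal fitted versus DMSO negative control.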

[12] = ATG_ISRE_CIS: Attagene CIS-FACTORIAL HepG2 Assay for human Interferon Regulatory Factor 1 (IRF1) binding to an Interferon-Stimulated Response Element (ISRE) (AID 2282948); settings: HepG2 ISRE cis-reporter (Attagene), mRNA transcription readout; actives raise or lower the signal
Outline: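 Uses HepG2 liver cells transfected with cis-regulated reporters and measures mRNA 24 h post-dosing through RT-PCR, primer-extension labelling and capillary electrophoresis, with DMSO as negative control.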

[13] = ATG_M_32_CIS: Attagene CIS-FACTORIAL HepG2 Assay for M32 Transcription Factor (Internal Marker) (AID 2282949); settings: HepG2 Attagene cis-factorial M32 reporter, mRNA; actives raise or lower the signal;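 further: background control marker of the multiplexed CIS panel rather than a real target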
Outline: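 Transient MRTU transfection of HepG2; 24 h compound treatment; TriZol RNA, oligo(dT) RT, reporter PCR, 6-FAM primer extension, HpaI cut, CE. Gain/loss of signal vs DMSO.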

[14] = ATG_M_06_CIS: Attagene CIS-FACTORIAL HepG2 Assay for M06 Transcription Factor (Internal Marker) (AID 2282950); settings: HepG2 Attagene CIS-FACTORIAL M06 internal marker reporter; actives raise or lower the signal
Outline: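 Fluorescence-labelled RT-PCR products from cis-promoter reporter units, cut with HpaI and resolved by capillary electrophoresis, give the signal. Cells are human HepG2, dosed for 24 h. Serves as background control, fitted relative to DMSO.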

[15] = molecular target: Hypoxia-inducible factor 1-alpha (Homo sapiens) (UniProt Q16665); assay: ATG_HIF1a_CIS: Attagene CIS-FACTORIAL HepG2 Assay for human Hypoxia Inducible Factor 1 (HIF1A) (AID 2282951); settings: HepG2 Attagene cis-factorial HIF1a reporter transcription; actives raise or lower the signal
Sequence of Hypoxia-inducible factor 1-alpha (Homo sapiens) (Q16665 whole entry, looked up): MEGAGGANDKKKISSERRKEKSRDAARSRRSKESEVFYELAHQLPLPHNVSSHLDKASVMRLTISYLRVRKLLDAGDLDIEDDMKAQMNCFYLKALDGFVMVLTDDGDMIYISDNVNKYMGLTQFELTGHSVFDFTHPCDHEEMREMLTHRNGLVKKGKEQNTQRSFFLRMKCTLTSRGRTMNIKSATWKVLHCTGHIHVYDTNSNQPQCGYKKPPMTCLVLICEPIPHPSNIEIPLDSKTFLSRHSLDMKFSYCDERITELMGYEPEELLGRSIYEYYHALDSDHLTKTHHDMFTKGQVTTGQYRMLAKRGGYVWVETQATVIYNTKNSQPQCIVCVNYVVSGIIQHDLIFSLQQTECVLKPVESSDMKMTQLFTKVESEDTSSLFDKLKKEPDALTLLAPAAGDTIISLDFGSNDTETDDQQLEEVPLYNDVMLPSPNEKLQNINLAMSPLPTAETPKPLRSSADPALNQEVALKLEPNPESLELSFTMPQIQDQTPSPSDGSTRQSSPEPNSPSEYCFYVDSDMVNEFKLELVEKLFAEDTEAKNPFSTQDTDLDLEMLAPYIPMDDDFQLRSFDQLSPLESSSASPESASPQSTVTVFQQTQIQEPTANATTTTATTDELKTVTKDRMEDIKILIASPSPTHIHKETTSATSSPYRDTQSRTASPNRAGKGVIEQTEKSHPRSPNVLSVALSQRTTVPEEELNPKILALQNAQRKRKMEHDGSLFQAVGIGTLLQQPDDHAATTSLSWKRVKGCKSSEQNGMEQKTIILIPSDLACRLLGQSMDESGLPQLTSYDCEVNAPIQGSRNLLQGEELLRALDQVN
Outline: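 Dosed 24 h, transfected HepG2 cells yielded total RNA whose reporter transcripts were RT-PCR-amplified and sized by capillary electrophoresis using fluorescent labelling; DMSO defined baseline, with gain and loss of signal both fitted.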

[16] = molecular target: Heat shock factor protein 1 (Homo sapiens) (UniProt Q00613); assay: ATG_HSE_CIS: Attagene CIS-FACTORIAL HepG2 Assay for human Heat Shock Transcription Factor 1 (HSE) (AID 2282953); settings: HepG2 HSE cis-reporter, Attagene RNA transcription; actives raise or lower the signal
Sequence of Heat shock factor protein 1 (Homo sapiens) (Q00613 whole entry, looked up): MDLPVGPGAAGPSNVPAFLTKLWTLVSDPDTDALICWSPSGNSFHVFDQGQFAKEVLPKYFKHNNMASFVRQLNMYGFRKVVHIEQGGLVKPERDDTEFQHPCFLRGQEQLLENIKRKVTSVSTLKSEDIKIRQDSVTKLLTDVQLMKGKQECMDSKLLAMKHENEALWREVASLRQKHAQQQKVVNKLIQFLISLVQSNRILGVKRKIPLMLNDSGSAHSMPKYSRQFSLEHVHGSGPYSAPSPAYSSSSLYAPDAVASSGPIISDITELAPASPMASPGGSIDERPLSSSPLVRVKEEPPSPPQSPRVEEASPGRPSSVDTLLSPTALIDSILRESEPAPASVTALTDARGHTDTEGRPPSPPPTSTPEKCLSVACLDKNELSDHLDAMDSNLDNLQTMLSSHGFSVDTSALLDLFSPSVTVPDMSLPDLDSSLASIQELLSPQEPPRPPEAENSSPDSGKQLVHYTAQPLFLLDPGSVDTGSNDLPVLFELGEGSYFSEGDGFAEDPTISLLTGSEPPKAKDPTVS
Outline: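 After a 24 h incubation with test chemical, transfected HepG2 cells were harvested for RNA; reporter transcripts were measured by RT-PCR and capillary electrophoresis. Values reflect gain or loss of signal relative to DMSO.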

[17] = ATG_MRE_CIS: Attagene CIS-FACTORIAL HepG2 Assay for human Metal Responsive Element (MRE) (AID 2282954); settings: HepG2 MRE cis-reporter transcription, Attagene multiplex; actives raise or lower the signal
Outline: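 Readout: capillary electrophoresis of 6-FAM-labelled, HpaI-digested RT-PCR reporter products. System: HepG2 cells carrying transient multiplexed cis reporters, dosed 24 h. Analysis: bidirectional fit, DMSO baseline.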

[18] = molecular target: Hepatocyte nuclear factor 6 (Homo sapiens) (UniProt Q9UBC0); assay: ATG_HNF6_CIS: Attagene CIS-FACTORIAL HepG2 Assay for human Hepatocyte Nuclear Factor 6 (HNF6) (AID 2282952); settings: HepG2 Attagene cis-factorial HNF6 reporter transcription; actives raise or lower the signal
Sequence of Hepatocyte nuclear factor 6 (Homo sapiens) (Q9UBC0 whole entry, looked up, the tested form may be a part): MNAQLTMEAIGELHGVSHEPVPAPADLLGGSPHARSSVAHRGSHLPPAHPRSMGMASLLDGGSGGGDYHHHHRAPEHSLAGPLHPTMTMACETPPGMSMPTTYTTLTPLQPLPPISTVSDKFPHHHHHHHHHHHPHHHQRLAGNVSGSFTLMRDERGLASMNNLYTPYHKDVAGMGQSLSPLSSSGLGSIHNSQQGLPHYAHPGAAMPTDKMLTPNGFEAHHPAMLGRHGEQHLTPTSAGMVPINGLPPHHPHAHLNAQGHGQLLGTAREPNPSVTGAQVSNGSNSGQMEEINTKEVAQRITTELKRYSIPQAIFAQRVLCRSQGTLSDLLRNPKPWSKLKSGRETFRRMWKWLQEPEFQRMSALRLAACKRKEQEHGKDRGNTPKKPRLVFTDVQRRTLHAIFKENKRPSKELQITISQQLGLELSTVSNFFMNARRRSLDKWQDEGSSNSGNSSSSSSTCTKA
Outline: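 First, HepG2 cells were transfected with the multiplexed cis reporter library and dosed with chemical for 24 h. Next, RNA was reverse-transcribed, PCR-amplified and fluorescently labelled. Finally, HpaI-digested fragments were read by capillary electrophoresis.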

[19] = ATG_GRE_CIS: Attagene CIS-FACTORIAL HepG2 Assay for human Glucocorticoid Response Elements (GRE) (AID 2282947); settings: HepG2 GRE cis-reporter, Attagene multiplex mRNA; actives raise or lower the signal
Outline: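 HepG2, transient cis-reporter transfection, 24 h. Reporter mRNA: RT-PCR then CE, fluorescence. Fit both directions vs DMSO.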

Measured: AC50

COc1cc(O)c(C(=O)c2ccccc2)cc1S(=O)(=O)O
active: [5] 56 µM
not listed: [18] | [19]
inactive: all other assays above

CCCCCCCCCCCCCC(=O)OC(C)C
not listed: [2] | [8] | [10] | [19]
inactive: all other assays above

C=CCCCCCCCCO
not listed: [11]
inactive: all other assays above

O=C(Oc1ccccc1)c1ccccc1O
not listed: [11] | [17] | [19]
inactive: all other assays above

O=C1CCCCC1C1CCCCC1 (stereo not drawn)
not listed: [8] | [11]
inactive: all other assays above

CC1CC(=O)CC(C)(C)C1 (stereo not drawn)
not listed: [11] | [16]
inactive: all other assays above

CCCCCCCCC(CO)CCCCCC (stereo not drawn)
active: [1] 34.3 µM | [6] 173 µM | [9] 65.5 µM | [19] 126 µM | [17] 158 µM
not listed: [2] | [18]
inactive: all other assays above

CCCCCOC(=O)CCCCC
not listed: [11] | [18]
inactive: all other assays above

O=C(O)CC(C(=O)O)S(=O)(=O)O (stereo not drawn)
not listed: [11]
inactive: all other assays above

NNS(=O)(=O)c1ccc(Oc2ccc(S(=O)(=O)NN)cc2)cc1
not listed: [3] | [10] | [19]
inactive: all other assays above
